# Compound activity deposited in PubChem BioAssay by National Center for Advancing Translational Sciences (NCATS).
# DT40 TDP1 CPT: qHTS for Inhibitors of human tyrosyl-DNA phosphodiesterase 1 (TDP1): qHTS in cells in presence of CPT | chicken DT40 Tdp1-/-;hTDP1 cells + 20 nM CPT, ATP luminescence, 48 h | Potency, µM (series often up to 46.2 µM), without a hit: at the highest dose activity change, negative = growth inhibition, usual class: inhibitors | 420,000 tested, 12% active; also: nearly all actives have a fitted effect of over 55% in size
#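 Chicken DT40 Tdp1-/- cells stably complemented with human TDP1 were seeded at 400 cells/well in medium containing 20 nM camptothecin, exposed to pin-transferred compounds, and grown at 37 °C for at least 48 hr. Viability was read as ATP luminescence.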
# RORgamma inh: qHTS for inhibitors of ROR gamma transcriptional activity. 310,000 tested, 5.4% active. AID 2551, 2010. Drosophila S2 Gal4-RORgamma UAS-luciferase reporter, 20 h. Potency, µM (highest dose often 53.6 µM), for inactives: top-dose activity change, negative = inhibition, actives largely listed as inhibitors. Nuclear receptor ROR-gamma (Mus musculus), P51450; also: nearly all actives have a fitted effect of over 60% in size
# Target sequence (P51450 whole entry, looked up, the tested form may be a part): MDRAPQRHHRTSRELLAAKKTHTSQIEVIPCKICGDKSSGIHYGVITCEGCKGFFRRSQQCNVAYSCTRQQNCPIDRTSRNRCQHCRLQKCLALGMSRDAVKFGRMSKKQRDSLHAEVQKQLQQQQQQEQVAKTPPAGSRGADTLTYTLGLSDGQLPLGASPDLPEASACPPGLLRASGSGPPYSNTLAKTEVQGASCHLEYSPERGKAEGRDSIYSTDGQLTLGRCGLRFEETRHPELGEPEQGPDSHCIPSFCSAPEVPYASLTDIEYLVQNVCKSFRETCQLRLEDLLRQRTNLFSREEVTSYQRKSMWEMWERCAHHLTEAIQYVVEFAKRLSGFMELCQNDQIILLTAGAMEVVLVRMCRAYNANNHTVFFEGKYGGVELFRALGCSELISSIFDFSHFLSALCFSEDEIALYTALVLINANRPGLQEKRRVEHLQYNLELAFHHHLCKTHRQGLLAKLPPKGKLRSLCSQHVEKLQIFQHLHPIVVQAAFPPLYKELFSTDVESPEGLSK
#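 A Gal4/UAS one-hybrid system in insect cells: metallothionein-promoter Gal4–ROR gamma fusion plus Photinus luciferase reporter. Copper sulfate 700 uM final, 20 hr ambient incubation, luminescent detection after 10 min with reagent.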
# TDP1 cell noCPT: qHTS for Inhibitors of human tyrosyl-DNA phosphodiesterase 1 (TDP1): qHTS in cells in absence of CPT | 420,000 tested, 15% active | Potency, µM (doses to about 46.2 µM), for the others: top-dose activity change, negative = growth inhibition, hits mostly inhibitors | DT40 Tdp1-/- hTDP1 cells, no CPT, ATP luminescence, 48 h | AID 686978, 2013; also: nearly all actives have a fitted effect of over 55% in size
#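 Chicken DT40 Tdp1-/- cells stably complemented with human TDP1 were seeded at 400 cells/well with DMSO in place of 20 nM camptothecin. After compound pinning, cells grew at least 48 hr at 37 °C; viability read by CellTiter-Glo luminescence.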
# VP16 counter: VP16 counterscreen qHTS for inhibitors of ROR gamma transcriptional activity; Drosophila S2 Gal4-VP16 UAS-luciferase, luminescence, 20 h; Potency, µM (highest dose often 53.6 µM), without a hit: at the highest dose activity, negative = inhibition, actives largely listed as inhibitors; 310,000 tested, 3.5% active;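 also: Gal4-VP16 expression switched on by copper sulfate through the metallothionein promoter; nearly all actives have a fitted effect of over 50% in size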
# TDP1 inh: qHTS Assay for Inhibitors of Tyrosyl-DNA Phosphodiesterase (TDP1). Tyrosyl-DNA phosphodiesterase 1 (Homo sapiens), Q9NUW8. recombinant TDP1, AlphaScreen DNA substrate cleavage. 350,000 tested, 0.28% active. Potency, µM (titrated, usually from 130 µM), for the others: at the top dose activity change, negative = inhibition, most hits filed as inhibitors; also: nearly all actives have a fitted effect of over 40% in size
#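 Compounds were preincubated with Tdp1 (1 nM final) for 15 min at room temperature before substrate (15 nM final) started a 5 min reaction; beads (10 ug/ml final) were then added for 10 min before AlphaScreen detection.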
# An asterisk follows results filed as active; ? = inconclusive; . = no result given; [ ] = dose if it differs, or a comment. Only some compounds are listed: those with a hit (about 19% of all), similar ones and a draw of the others. Calls follow the shape of the dose curve; as a rule, active = well fitted curve in the direction sought with a large enough effect; inconclusive = small, poorly fitted or top-dose-only effect, or another doubt; inactive = no such curve, though single readings can be large; an effect the other way counts as inactive or inconclusive. % is scaled to controls: 0 for no effect and ±100 for the full control effect; potency is read from the fitted curve at half-maximal effect.
SMILES,DT40 TDP1 CPT,RORgamma inh,TDP1 cell noCPT,VP16 counter,TDP1 inh
CC(C)(C)c1ccc(N=C2SCC(=O)N2Cc2cccs2)cc1,-4.4%,21.2%,?,?,-5.1%
CCNC(=S)NNC(=O)c1ccncc1,3.2%,?,3.1%,-9.5%,3.5%
O=C(NCCc1ccccc1)C1Cc2c(-c3ccc4c(c3)OCO4)ccnc2O1 (configuration not stated),20.6µM*,.,16.4µM*,.,.
O=C(CCC1CCCCC1)NNC(=O)c1cnccn1,?,?,?,?,8.0%
CCC[C@@H]1CCCO[C@@](C(=O)NCc2ccc(S(C)(=O)=O)cc2)(C(F)(F)F)C1,29.1µM*,?,?,-10.8%,9.1%
Cc1ccsc1/C=N/NC(=O)c1ccncc1,5.8%,3.55µM*,-10.9%,7.08µM*,5.9%
CCOC(=O)CNC(=O)CNC(=O)c1ccc(OCC(C)C)cc1,?,0.5%[10 µM],20.6µM*,0.4%,8.0%
COc1cccc(CNC(=O)c2ccc(Cn3c(SCc4ccccc4)nc4cccnc43)cc2)c1,8.2µM*,.,?,.,-6.2%
COc1ccc(-c2cn3nc(N4CCCC(C(=O)Nc5ccc(Cl)cc5C)C4)sc3n2)cc1 (configuration not stated),?,.,-16.9%,.,2.5%
Cc1ccc(/C=N/NC(=O)CN2CCN(S(=O)(=O)c3ccc(Br)cc3)CC2)s1,1.5%,?,?,?,11.0%
FC(F)Oc1ccc(NC(=S)N2CCN(Cc3ccccc3)CC2)cc1,6.0%,?,-24.2%,-6.2%,3.6%
c1ccc(-c2csc(Nc3cccnc3)n2)nc1,?,?,?,12.6%,5.5%
Cc1ccc(N(C)S(=O)(=O)c2ccc3c(c2)NC(=O)C(C)S3)cc1 (configuration not stated),-22.9%,10.1%,-13.7%,-15.9%,0.2%
CCOC(=O)N1CCN(Cc2cc(Cl)c3cccnc3c2O)CC1,0.82µM*,0.126µM*,0.461µM*,0.0891µM*,2.6%
COc1ccccc1N1C(=O)c2ccccc2NC1C(OC)OC (configuration not stated),-4.9%,-3.6%,7.3%,-2.6%,3.3%
Cc1ccc(-n2nnnc2-c2cnn(-c3cccc(F)c3)c2C(F)(F)F)cc1,?,?,-27.5%,?,-2.5%
S=C(NCc1ccccc1)NCc1cccc(Cl)c1,0.8%,10µM*,-0.3%,?,0.1%
COc1ccc(NS(=O)(=O)c2cc(NC(=O)c3ccco3)ccc2N2CCCC2)cc1,7.5%,?,-4.9%,6.8%,7.9%
CC1CC(C)CN(C(=O)c2ccc(S(=O)(=O)N3CC(C)CC(C)C3)cc2)C1 (configuration not stated),23.1µM*,4.5%,18.4µM*,-3.8%,-0.5%
CC(=O)Nc1cccc(-c2ccnc3c2CC(C(=O)NCc2cccnc2)O3)c1 (configuration not stated),-13.1%,.,?,.,.
Cc1cc(C)c2cc(C#N)c(N3CCCC3)nc2c1,-13.8%,5.6%,?,1.8%,7.1%
O=C(OCc1nnc(-c2ccccc2)o1)c1cc([N+](=O)[O-])ccc1Cl,3.5%,-17.6%,-10.8%,-0.7%,3.0%
COc1ccccc1CNC(=O)c1c(O)nc2c(C)cccn2c1=O,-13.3%,.,?,.,2.0%
CCNC(=S)NNC(=O)c1ccccc1Cl,-0.1%,3.16µM*,-3.0%,14.1µM*,4.5%
O=C(/C=C/c1ccccc1Cl)NNC(=O)c1cccs1,-12.9%,-4.6%,-16.7%,11.0%,-2.6%
SMILES,DT40 TDP1 CPT,RORgamma inh,TDP1 cell noCPT,VP16 counter,TDP1 inh
Cc1oc(-c2ccc3c(c2)OCCO3)cc1C(=O)NC(CCC(=O)O)C(=O)O (configuration not stated),1.5%,?,-1.2%,-17.1%,-3.1%
Cc1ccc(CN(Cc2ccco2)C(=O)COc2cccc(C)c2C)o1,16.4µM*,.,18.4µM*,.,4.7%
Cc1cccc(NS(=O)(=O)c2ccc(Cl)c(C(=O)Nc3ccccc3C)c2)c1,?,.,14.6µM*,.,0.0%[2.28 µM]
Cc1cc(C)cc(NC(=S)N2CCN(c3ncc(C(F)(F)F)cc3Cl)CC2)c1,?,3.55µM*,?,-25.7%,1.3%
O=C(/C=C/c1cccc([N+](=O)[O-])c1)NC1CC2CCC1C2 (configuration not stated),-4.2%,?,-24.2%,24.0%,4.7%
O=C(Nc1cccc(C(=O)OCc2cc(=O)n3nc(C4CC4)sc3n2)c1)c1cccc(Cl)c1,11.6µM*,.,16.4µM*,.,3.8%
CCOc1cc(C=C(C(=O)OC)C(=O)OC)ccc1OCc1ccc([N+](=O)[O-])cc1,6.51µM*,?,11.6µM*,?,5.6%
COc1ccc(-c2csc3ncnc(Nc4ccc(OC)cc4OC)c23)cc1,4.11µM*,.,?,.,-1.2%
O=C(N/N=C/c1ccc(-c2ccc([N+](=O)[O-])cc2)o1)C(O)c1ccccc1 (configuration not stated),?,-44.5%,?,?,4.4%
O=C(CSc1nccn1Cc1ccc(Cl)cc1)Nc1ccc2c(c1)OCO2,14.5%,.,-10.2%,.,11.0%
CC1CCC2(CC1)NC(=S)N(c1ccccc1)N2 (configuration not stated),-7.5%,-25.3%,8.2%,-21.0%,10.1%
Cc1ccc(C)c(Cn2c3ccccc3c3cnn(CC(=O)NC4CCCCCC4)c(=O)c32)c1,?,.,13µM*,.,5.1%
CCCNC(=O)C1(C)CCN(Cc2ccc(C(=O)OCC)cc2)C1 (configuration not stated),?,.,16.4µM*,.,.
CN1CCN(c2ccccc2NC(=O)c2ccc(-c3cccc([N+](=O)[O-])c3)o2)CC1,?,-16.5%,14.6µM*,-29.3%,2.7%
Cc1[nH]c2ccccc2c1C(=O)C(C)Sc1nc2ccccc2c(=O)n1Cc1cccnc1 (configuration not stated),7.94µM*,.,11.2µM*,.,.
COc1ccc(OC)c(/C=C/C(=O)Oc2ccc(C(C)=O)cc2)c1,-2.9%,-8.0%,-25.3%,-13.0%,.
Cn1c(SCc2ccccc2F)nc2cccnc21,3.3%,-24.5%,-27.1%,7.9%,2.0%
O=C(Nc1ccc(Br)cc1)c1cccc(S(=O)(=O)Nc2ccc(Br)cc2)c1,.,?,.,7.94µM*,5.6%
Cc1ccc(NC(=O)CN(C)C(=O)CCCN2C(=O)c3ccccc3C2=O)cc1,-16.4%,26.4%,-10.3%,2.4%,7.2%
CCn1c(-c2ccccc2F)nc2cc(NC(C)=O)cc(C(=O)NCc3ncc(C)[nH]3)c21,19.3%,.,-15.6%,.,.
